# Source: PubChem BioAssay
# In the library only some 2.4% were active in any assay of this set; here they are far more common.
# Pol eta inh: qHTS for Inhibitors of Polymerase Eta; DNA polymerase eta (Homo sapiens), Q9Y253; Potency, µM (doses to about 114 µM), for inactives: at the highest dose activity change, negative = inhibition, hits mostly inhibitors; 390,000 tested, 1.2% active; recombinant Pol eta, fluorescent DNA replication assay; AID 588591, 2011; further: on the % scale 0 is the no-effect control and ±100 the full control effect
#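 Pol eta (10 nM) was preincubated with compounds for 15 min at room temperature, after which fluorescent replication substrate (50 nM final) was added to start the reaction. Fluorescence was read kinetically at 0 and 10 min.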
# FEN1 inhibitor: qHTS Assay for the Inhibitors of Human Flap endonuclease 1 (FEN1) | P39748 | 390,000 tested, 0.35% active | Recombinant FEN1 flap cleavage, fluorescence, 15 min | Potency, µM (top dose mostly 114 µM), for inactives: at the top dose activity change, negative = inhibition, actives largely listed as inhibitors; further: on the % scale 0 is the no-effect control and ±100 the full control effect; nearly all actives have a fitted effect of over 65% in size
#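 In this screen, 50 nM flap DNA substrate was added to 10 nM FEN1 pretreated with compound for 15 min at room temperature; cleavage was followed with reads at 0 and 15 min, and Hill fitting gave concentration–response parameters.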
# WRN inhibitor: qHTS for Inhibitors of WRN Helicase | Bifunctional 3'-5' exonuclease/ATP-dependent helicase WRN (Homo sapiens), Q14191 | WRN helicase unwinding, fluorescent forked duplex, kinetic | Potency, µM (series often up to 114 µM), inactives show at the top dose activity change, negative = inhibition, hits mostly inhibitors | 360,000 tested, 0.46% active | AID 651768, 2012; further: on the % scale 0 is the no-effect control and ±100 the full control effect; nearly all actives have a fitted effect of over 55% in size
#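 Primary qHTS, 1536-well format. 20 nM WRN + compound, 15 min RT; start with 100 nM forked fluorophore/quencher duplex, 2 mM ATP (final); kinetic read ex 525/em 598 nm.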
# POLI inh: qHTS for Inhibitors of Polymerase Iota. DNA polymerase iota (Homo sapiens), Q9UNA4. AID 588590, 2011. 390,000 tested, 1% active. Pol iota fluorescent replication assay, 10 min. Potency, µM (titrated, usually from 115 µM), without a hit: at the top dose activity, negative = inhibition, hits mostly inhibitors
# Target sequence (Q9UNA4 whole entry, looked up): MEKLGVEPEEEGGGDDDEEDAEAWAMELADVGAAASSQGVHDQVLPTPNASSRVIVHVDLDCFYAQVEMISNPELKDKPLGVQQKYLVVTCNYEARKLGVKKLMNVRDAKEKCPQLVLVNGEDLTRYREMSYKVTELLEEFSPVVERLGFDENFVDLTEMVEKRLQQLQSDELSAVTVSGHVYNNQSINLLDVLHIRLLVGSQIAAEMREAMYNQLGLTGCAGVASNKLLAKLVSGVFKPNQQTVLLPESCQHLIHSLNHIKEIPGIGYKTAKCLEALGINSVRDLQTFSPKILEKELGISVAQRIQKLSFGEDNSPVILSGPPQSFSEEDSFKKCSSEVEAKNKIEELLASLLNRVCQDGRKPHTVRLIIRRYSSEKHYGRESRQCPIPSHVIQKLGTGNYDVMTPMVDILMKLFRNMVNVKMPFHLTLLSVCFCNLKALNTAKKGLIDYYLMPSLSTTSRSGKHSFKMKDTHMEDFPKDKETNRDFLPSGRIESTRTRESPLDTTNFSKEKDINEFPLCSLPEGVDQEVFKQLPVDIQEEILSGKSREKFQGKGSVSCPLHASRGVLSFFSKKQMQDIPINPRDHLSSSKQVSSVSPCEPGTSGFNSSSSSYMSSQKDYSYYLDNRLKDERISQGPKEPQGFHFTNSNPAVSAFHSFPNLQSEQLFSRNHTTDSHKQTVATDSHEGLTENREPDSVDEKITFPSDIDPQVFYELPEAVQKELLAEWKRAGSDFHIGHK
#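 Fluorescent replication assay read twice, at 0 min and 10 min after adding 50 nM (final) substrate. Enzyme (10 nM) and compounds were first incubated 15 min at room temperature; enzyme-free buffer wells were negative controls.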
# Pol kappa inh: qHTS for Inhibitors of Polymerase Kappa | purified Pol kappa, fluorescent DNA synthesis assay, 10 min | Potency, µM (highest dose often 107 µM), for inactives: at the highest dose activity, negative = inhibition, most hits filed as inhibitors | 400,000 tested, 0.53% active | AID 588579, 2011; further: on the % scale 0 is the no-effect control and ±100 the full control effect
#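 Inhibition of 10 nM Pol kappa is measured by a fluorescent read-out at 0 and 10 min following addition of 50 nM substrate (final), with a 15-min room-temperature compound preincubation.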
# POLB inh: qHTS Assay for Inhibitors of DNA Polymerase Beta; 340,000 tested, 1.3% active; Potency, µM (series often up to 114 µM), for inactives: top-dose activity change, negative = inhibition, most hits filed as inhibitors; P06746; Pol beta primer extension/strand displacement, fluorescence kinetic; further: on the % scale 0 is the no-effect control and ±100 the full control effect
#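 Reaction started by 50 nM substrate onto compound-treated Pol beta (10 nM, 15 min preincubation, room temperature); plates read at 0 min and 10 min. Normalized concentration-effect data fitted by four-parameter Hill equation.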
# * = called active by the depositor; ? = inconclusive; . = no result shown; ! = a repeat was not active; [ ] = another dose, or the depositor's remark. The call rests on the fitted dose curve; in most records, active means well fitted curve in the direction sought with a large enough effect; inconclusive means small, poorly fitted or top-dose-only effect, or another doubt; inactive means no such curve, though single readings can be large; an effect the other way counts as inactive or inconclusive. Potency means the concentration at half of the fitted maximal effect.
SMILES,Pol eta inh,FEN1 inhibitor,WRN inhibitor,POLI inh,Pol kappa inh,POLB inh
N#C/C(=C(/O)CCl)c1nc(-c2ccccc2)cs1,40µM*,-6%,-18%,?,-15%,?
CCOC(=O)c1c(C)[nH]c(CCC(=O)NCc2ccc(CC)cc2)c1C,-1%,-15%,.,7%,-8%[60.1 µM],-1%
NC(=O)[C@@H]1CCNc2c(I)cc([N+](=O)[O-])cc2C(=O)N[C@@H](CCC(=O)O)C(=O)N[C@@H](CO)C(=O)N1,22µM*,-2%,-15%[57.1 µM],?,?,-7%
O=C(c1nc(-c2ccc(Cl)cc2)n2c1CCCCC2)N1CCN(c2ccc(F)cc2)CC1,-21%,-21%,.,18%,-1%,16%
O=C(c1ccccc1)c1c(O)cc(-c2ccccc2)oc1=O,-9%,-4%,-21%,-5%,-17%,16µM*
C#CCOCCOCCOCCNc1nc(N2CCN(C(=O)[C@H](CCCCN)n3cc(CN)nn3)CC2)nc(N2CCN(C(=O)[C@H](CCCCN)n3cc([C@@H](N)CC(N)=O)nn3)CC2)n1,-8%,-16%,-14%,8.9µM*,9%,.
COc1ccc2c(C)nc(Nc3nc(-c4ccccc4)cc(=O)[nH]3)nc2c1,-15%,-19%,?,57%,1%,61%
CN(C)c1ccc(/C=C/c2nc3ccccc3c(=O)n2-c2ccc(C(=O)O)cc2)cc1,25µM*,-4%,-5%[11.6 µM],?,?,-1%
CC1CCN(S(=O)(=O)c2ccc3[nH]c(=O)c(=O)[nH]c3c2)CC1,-12%,3%,5%,3%[58.9 µM],-18%,24%
CCc1cccc(NC(=O)c2c(C)oc3ncnc(N4CCCCC4)c23)c1,-15%,-2%,.,-14%,-7%,-27%
COc1ccc(-c2nc3ccc(NC(=O)COC(C)=O)cc3c(=O)n2Cc2ccccc2)cc1COc1ccc(NC(C)=O)cc1,.,-23%,.,?,-10%,.
[N-]=[N+]=NCC1OC(n2cnc3c(=O)[nH]c(N)nc32)C(O)C1O (stereo unspecified),.,.,.,.,0%[60.1 µM],.
CC1=NN(c2ccc(Cl)c(C(=O)O)c2)C(=O)C1,22µM*,?,?,1.1µM*,-42%,?
COc1cccc(CNC(=O)Cn2nc(C)c3sc4ccccc4c3c2=O)c1OC,-15%,12%,.,-10%,-2%,-16%
O=C(/C=C/c1ccco1)NC(=S)Nc1ccccc1N1CCCC1,14%,?,-9%,30%,-18%[60.1 µM],1%
Cc1cccc(NC(=O)/C=C/c2cccs2)n1,9%,2%,-12%,-7%,?,50µM*
N#Cc1ccc(/C=C\c2nccc3c2[nH]c2ccccc23)cc1,-1%,-3%,-27%,?,-18%,18µM*
CC(C)c1ccc(/C=N/NC(=O)c2cc(-c3cccc([N+](=O)[O-])c3)n[nH]2)cc1,?,5%,-28%,?,-18%,22µM*
COC(=O)C1=C(CSc2nc3c(cc2C#N)CN(C)CC3)OC(N)=C(C#N)C1c1ccc(F)cc1 (stereo unspecified),?,-21%,?,14µM*,71µM*,?
CCN(c1ccccc1C)S(=O)(=O)c1nnc(NC(=O)c2ccco2)s1,50µM*,-8%,-11%[11.6 µM],?,?,?
O=C(O)c1cc(=O)c2c3nc4ccccc4oc-3cc(=O)c2[nH]1,.,?,.,?,10µM*,.
O=C(O)c1ccccc1C(=O)Nc1cccc([N+](=O)[O-])c1,-7%,-16%,-1%,-15%,-8%,2%
CCOc1ccccc1CNC(=O)c1cc2c(=O)n(Cc3cccnc3)ccc2nc1C,9%,21%,.,-10%,7%,0%
C=C1CCN(C(Cc2ccccc2)C(=O)Nc2ccc(OC)cc2)S(=O)(=O)c2ccccc21 (stereo unspecified),.,-18%,.,23%,-13%,.
O=[N+]([O-])c1cc2no[n+]([O-])c2cc1N1CCCCC1,16µM*,50µM*,?,?,?,.
SMILES,Pol eta inh,FEN1 inhibitor,WRN inhibitor,POLI inh,Pol kappa inh,POLB inh
Cc1ccccc1NC(=O)C(=Cc1ccc(C(=O)O)cc1)C(=O)Nc1ccccc1C,56µM*,-2%,-19%,?,-3%,5%
COc1cc(/C=N/NC(=O)COc2ccc([N+](=O)[O-])cc2)ccc1OCC(=O)N1CCOCC1,-1%,5%,-3%,-8%,-16%,18µM*
COc1cccc(/C=N/Nc2snc(SC)c2C#N)c1O,?,-16%,50µM*,?,-17%,?
Cc1ccc(S(=O)(=O)N[C@@H](CO)C(=O)N[C@@H](Cc2ccc(O)cc2)C(=O)O)cc1,-19%,-11%,-2%,13%,-15%,-3%
O=C(COCc1cc(-c2ccc3c(c2)OCO3)on1)N1CCN(c2ccc(F)cc2)CC1,-4%,4%,0%,79µM*,-1%,13%
COc1ccc(F)c(Cn2cnc3c(cnn3C(C)(C)C)c2=O)c1Cl,.,-10%,.,2%,-10%,.
CS[C@@H]1SC[C@H]2C(=O)N(C)C(C(C)C)C(=O)OC[C@@H](NC(=O)c3cnc4ccccc4n3)C(=O)N[C@@H](C)C(=O)N(C)[C@H]1C(=O)N(C)C(C(C)C)C(=O)OC[C@@H](NC(=O)c1cnc3ccccc3n1)C(=O)N[C@@H](C)C(=O)N2C (stereo partly specified),.,.,.,.,21µM*,.
Clc1nc(Oc2ccccc2)nc(-c2cn(-c3ccccc3)c3ccccc23)n1,-12%,-23%,-11%,1%,12%,-29%
COc1ccccc1CC(=O)NO,.,-2%,.,18%,-4%,.
COc1ccc(CCNC(=O)c2nc(SCc3ccc(C)cc3)ncc2Cl)cc1OC,-12%,9%,.,14%,-2%,3%
Cc1ccc2oc(-c3ccc(NC(=O)COc4ccccc4)cc3O)nc2c1,.,7%,.,89µM*,-8%,.
COc1ccc(/C=C/c2cc[n+](C)c3ccccc23)cc1OC,.,45µM*,.,?,?,.
Cc1cc(-c2ccccc2)c2c(=O)[nH][nH]c2n1,-18%,-4%,-20%[57.1 µM],79µM*,-9%,0%
Cc1ccc(C(=O)N/N=C\C2CC=CCC2)cc1[N+](=O)[O-] (stereo unspecified),89µM*,-2%,9%,29%,1%,29%
CCOC(=O)c1ccc(N2C(=O)c3[nH]nc(-c4ccc(C)cc4)c3C2c2cccc(F)c2)cc1 (stereo unspecified),-13%,-19%,.,3%,-11%,16%
CSCCC(NC(=O)c1ccccc1)C(=O)OCC(=O)NCc1ccco1 (stereo unspecified),?,-4%,-14%,71µM*,-21%,.
Cc1ccc(-n2c(SCC(=O)Nc3ccc4c5c(cccc35)CC4)nc(O)cc2=O)cc1,-12%,-5%,-15%,-28%,-24%,35µM*
